Results from PubChem BioAssay (NCI).
About 79,000 compounds went through this panel and 15% of them were active in at least one assay; those are over-represented in the sample as a whole. Rule as the data show it: active = growth inhibition above about 70%; inactive = the rest.

Legend:
[1] = NCI Yeast Anticancer Drug Screen. Data for the rad50 strain (AID 155);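 also: 0% = growth of vehicle-only cultures of the same strain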; details: S. cerevisiae rad50 strain growth inhibition; at 50.0 µM; stronger effect = higher value
How it was run: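 A DNA repair-deficient yeast mutant serves as the test organism; compound-induced growth inhibition is calculated against vehicle-treated cells.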

[2] = NCI Yeast Anticancer Drug Screen. Data for the mec2-1 strain (AID 157); details: S. cerevisiae mec2-1 strain, at 50.0 µM, stronger effect = higher value
How it was run: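 Using mec2-1 yeast: add compound, measure growth, express inhibition versus vehicle-treated cultures.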

[3] = NCI Yeast Anticancer Drug Screen. Data for the sgs1 mgt1 strain (AID 161);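 also: 0% = growth of cultures given vehicle only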; details: S. cerevisiae sgs1 mgt1 strain, at 50.0 µM, stronger effect = higher value
How it was run: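 This yeast growth screen uses a strain with defined DNA-repair lesions; compound-treated growth is compared with vehicle-treated growth.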

[4] = NCI Yeast Anticancer Drug Screen. Data for the cln2 rad14 strain (AID 165);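 also: 0% = growth equal to vehicle treated cultures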; details: S. cerevisiae cln2 rad14 strain, at 50.0 µM, stronger effect = higher value
How it was run: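 Yeast strain cln2 rad14, bearing defects in cell cycle control and DNA repair, serves as the test system; values reflect growth inhibition compared with vehicle.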

[5] = NCI Yeast Anticancer Drug Screen. Data for the bub3 strain (AID 167); details: S. cerevisiae bub3 mutant strain, at 50.0 µM, stronger effect = higher value
How it was run: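 Inhibition values come from growth of compound-treated mutant yeast normalised to vehicle-treated controls.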

[6] = NCI Yeast Anticancer Drug Screen. Data for the mlh1 rad18 strain (AID 175); details: S. cerevisiae mlh1 rad18 strain growth inhibition; at 50.0 µM; stronger effect = higher value
How it was run: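 Steps: expose repair-defective yeast to compound; measure growth; express inhibition against vehicle-treated controls.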

Measured: growth inhibition

C=C1SC(=Nc2c(C)cccc2C)N(c2nc(Cl)nc(Cl)n2)C12CCCCC2
inactive: [1] 21% | [2] -8.75% | [3] 11.2% | [4] 19.1% | [5] 10.9%

Oc1cc(O)c2c(c1)O[C@H](c1ccc(O)c(O)c1)[C@@H](O)C2
inactive: [1] 0.9% | [2] -17.9% | [3] 2.75% | [4] 1.35% | [5] -6.45%

CCNc1ncnc2[nH]ncc12
inactive: [1] -8.2% | [2] -6.45% | [3] -5.6% | [4] -13.8% | [5] 3.9%

C/C=C/C1OCC(CC)C(CCC)O1 (configuration not stated)
inactive: [1] 36% | [2] 11.2% | [3] 1.85% | [4] -36.8% | [5] -17.9%

O=C(O)Cc1ccccn1
inactive: [1] -29.4% | [2] -49.1% | [3] -1.75% | [4] 14.1% | [5] -28.8%

Nc1ccn(C2OC(CO)C(O)C2F)c(=O)n1 (configuration not stated)
inactive: [1] 12.4% | [2] 0.45% | [3] 11.9% | [4] 10.7% | [5] -0.1%

Nc1cc(F)ccc1[N+](=O)[O-]
inactive: [1] -13.2% | [2] -0.1% | [3] -18.1% | [4] -26.2% | [5] -8.75%

Nc1nc(Cl)cc(Cl)n1
inactive: [1] 6.65% | [2] 3.15% | [3] 0% | [4] 5.05% | [5] 2.85%

Cc1ccc(C)c(CN(C)C)c1O
inactive: [1] -0.8% | [2] -1.45% | [3] 4.9% | [4] 25.1% | [5] -11.1%

CCCCCCCCCCCCCCCCCCSC(=N)N
inactive: [1] 45.9% | [2] -16.7% | [3] -9.1% | [4] -116% | [5] 29.3%

CCOC(=O)N[C@H]1CCc2cc(OC)c(OC)c(OC)c2-c2ccc(SC)c(=O)cc21
inactive: [1] 33.5% | [2] -16.5% | [3] 16.2% | [4] 5.1% | [5] 1.35%

CC(=O)C[n+]1ccc(C)cc1Sc1ccccc1C
inactive: [1] 8.4% | [2] -18.1% | [3] 6.85% | [4] 4.4% | [5] -3.35%

CCCCCCCCCCCCCCCCCC(=O)NCCNC(=O)CCCCCCCCCCCCCCCCC
inactive: [1] -5.7% | [2] -27.6% | [3] -1.15% | [4] 20.6% | [5] 1.5%

CCCc1cccc(CCC)c1NC(=O)Nc1cc(Cl)cc(Cl)c1
inactive: [1] 37.5% | [2] 19.9% | [3] 47.5% | [4] 37% | [5] 44%

C[n+]1c(/C=C\C=C\N2CCCCC2)sc2ccccc21
inactive: [1] 28.7% | [2] 14.6% | [3] 34.4% | [4] 2.45% | [5] 31.6%

COc1ccc(C(=O)/C(=N/Nc2ccccc2)c2ccc(OC)cc2)cc1
inactive: [1] -3.45% | [2] -13.8% | [3] -1.25% | [4] 2% | [5] 1.8%

OC(CCN1CCCCC1)(c1ccccc1)c1ccccc1
inactive: [1] -29.6% | [2] -21.9% | [3] -41.5% | [4] 16.4%

N#C/C(=C\c1ccc(C#N)cc1)C(=O)c1ccccc1
inactive: [1] 10.5% | [2] 0.95% | [3] 16.4% | [4] 19% | [5] 9.95%

C/C(=N\Nc1ccc([N+](=O)[O-])cc1[N+](=O)[O-])c1ccc(Br)cc1
inactive: [1] -8.7% | [2] -2.2% | [3] 2.35% | [4] -12.8% | [5] 8.7%

O=c1nc(Nc2cccc(Cl)c2)oc2cc(Cl)oc(=O)c12
inactive: [1] 32.5% | [2] 26% | [3] 51.8% | [4] 19.6% | [5] 36.5%

Cc1ccc2nc(N)nnc2c1
inactive: [1] -5.9% | [2] -34.1% | [3] 3.9% | [4] 20.8% | [5] -17.1%

O=C(OCc1ccccc1)n1nnc2ccccc21
inactive: [1] 27.8% | [2] -4.05% | [3] 8.55% | [4] -17.2% | [5] 19.2%

CCOc1ccc(C(=O)NCC(C)C)cc1
inactive: [1] -1.2% | [2] 2.4% | [3] 26.6% | [4] -14.1% | [5] 9%

N#Cc1ccc(OC(=O)Nc2cc(Cl)cc(Cl)c2)cc1
inactive: [1] -6.5% | [2] -21.9% | [3] -3.65% | [4] 12.9% | [5] -4%

O=S1(=O)c2ccccc2Oc2ccccc21
inactive: [1] -26.2% | [2] -19.4% | [3] -23.7% | [4] 16.6% | [5] 3.4%

CCOc1ccc2c(c1)c(C)cc(C)[n+]2CC
inactive: [1] 4.45% | [2] -41% | [3] -13.2% | [4] -7.9% | [5] 13%

CCC(=O)Oc1c(C)cc(O)c2ccccc12
inactive: [1] 8.95% | [2] -49.6% | [3] 18.7% | [4] 52.9% | [5] 35.2%

O=c1n(CC2CO2)c(=O)n(CC2CO2)n1CC1CO1 (configuration not stated)
inactive: [1] 16.9% | [2] -5.75% | [3] 1.05% | [4] 8.35% | [5] -26.7%

Nc1ccc2ccccc2c1-c1c(N)ccc2ccccc12
inactive: [1] 14.8% | [2] 2.45% | [3] -2.05% | [4] 1.1% | [5] 0.75%

OCCNc1ccccc1
inactive: [1] 31.9% | [2] 11.4% | [3] 2.75% | [4] 11.1% | [5] 6.3%

Nc1ccc2c(c1)Cc1cc(N)c(N)cc1-2
inactive: [1] 10.8% | [2] -7.75% | [3] 10.9% | [4] -18.7% | [5] -3.8%

NC(=S)N/N=C/c1ccc(OC(=O)COc2ccccc2)cn1
inactive: [1] -2.8% | [2] -13.4% | [3] 14.3% | [4] 7.45% | [5] -11%

Oc1ccc(N=Cc2ccc(OCc3ccccc3)cc2)cc1
inactive: [1] 2.5% | [2] -29.9% | [3] 15.2% | [4] 0.25% | [5] 2.55%

CC(=O)NC(O)C(Cl)Cl (configuration not stated)
inactive: [1] -14.7% | [2] -6.05% | [3] -6.95% | [4] -23.3% | [5] -5.7%

CCC1CCC(C)NC1 (configuration not stated)
inactive: [1] 26.4% | [2] 2.75% | [3] 17.2% | [4] 23.6% | [5] -7.05%

OCc1cccnc1
inactive: [1] -6.3% | [2] -36.9% | [3] 15.3% | [4] 9.55% | [5] -18.5%

CC(=O)OCC1CCC(COC(C)=O)CC1 (configuration not stated)
inactive: [1] 9.75% | [2] -30.6% | [3] -10.4% | [4] -5.95% | [5] 19.7%

CC(=O)c1cc(O)ccc1O
inactive: [1] -6.45% | [2] -10.1% | [3] 10.3% | [4] -11.1% | [5] -2.6% | [6] 1.8%

CNc1ccccc1C(N)=O
inactive: [1] -21.5% | [2] -28.6% | [3] -10.3% | [4] 11.7% | [5] -7.85% | [6] -6.5%

O=S(Cc1ccccc1)/C(=C/NC(=S)Nc1ccccc1)c1ccccc1 (configuration not stated)
inactive: [1] -26.7% | [2] -25.1% | [3] -40.1% | [4] -0.95% | [5] -16.9% | [6] -7.15%

O=C(CCl)Nc1ccccc1SCc1cc(Cl)cc2c1OCOC2
inactive: [1] -5.7% | [2] -16.4% | [3] 21.6% | [4] 22.9% | [5] 13.6% | [6] -8.9%

Cc1cc(C)cc(OCC(=O)O)c1
inactive: [1] 16.6% | [2] 10.2% | [3] -10.6% | [4] -41% | [5] -4.45% | [6] 3.4%

CC1CCC(C(C)(C)[N+](C)(C)C)CC1 (configuration not stated)
inactive: [1] 40.2% | [2] 17.6% | [3] 23.9% | [4] 10.6% | [5] 47.2% | [6] 36.4%

CCNCC(C)(C)O
inactive: [1] 7.7% | [2] -3.8% | [3] 5.5% | [4] 8.35% | [5] -0.5% | [6] 27.8%

C=CCc1cc(OC)c(O)c(OC)c1
inactive: [1] 1.95% | [2] 1.3% | [3] -14.2% | [4] -7.55% | [5] 0.75% | [6] -0.6%
